Potency and outcome data for 13 compounds are collected here from PubChem BioAssay (Tox21).

Where “and” joins values, the source holds several entries; their conditions need not be identical. Identical values can stand only once. Some compounds were tested as several samples or in several runs, with calls that do not always agree. Calls of active or inactive are those of the source. Unless noted, calls follow the shape of the dose curve; as a rule, active = well fitted curve in the direction sought with a large enough effect in the repeat runs; inconclusive = weak or mixed curves; inactive = no such curve, though single readings can be large; an effect the other way counts as inactive or inconclusive.

A short description of experiment [1]: qHTS assay to identify small molecule antagonists of the thyroid receptor (TR) signaling pathway - cell viability counter screen (AID 743064). Also: nearly all actives have a fitted effect of over 50% in size. Also: potency is read from the fitted curve at half-maximal effect. Summed up:
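In-well cytotoxicity read by CellTiter-Fluor (30 min, 37 C) following 23.5 h exposure of GH3 cells bearing a TRE-luciferase sensor. Compounds were added alongside 1 nM (final) T3 to drive TR transactivation.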

Experiment [2] in a line: qHTS assay to identify small molecule antagonists of the thyroid receptor (TR) signaling pathway (AID 743065). Also: nearly all actives have a fitted effect of over 55% in size. Also: potency is read from the fitted curve at half-maximal effect. An outline of the steps: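 GH3.TRE-Luc rat pituitary cells carrying two TR response elements driving luciferase were plated for 4 h, given compound plus 1 nM T3 (final), and incubated 23.5 h at 37 C. ONE-Glo luminescence measured reporter inhibition; CellTiter-Fluor fluorescence tracked cytotoxicity.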

For experiment [3], the system named is thyroid hormone receptor (rat, GH3 cells). Put plainly: qHTS assay to identify small molecule agonists of the thyroid receptor (TR) signaling pathway (AID 743066; calls by dose curve).
Experiment [4] addresses Estrogen receptor (Homo sapiens) (UniProt P03372). The experiment in a line: qHTS assay to identify small molecule antagonists of the estrogen receptor alpha (ER-alpha) signaling pathway (AID 743069; active = well fitted curve in the direction sought with a large enough effect in the signal ratio in the repeat runs, not every such curve was filed as active; inconclusive = weak or mixed curves, or effect the other way; inactive = no such curve, though single readings can be large or run the other way; the % refers to the signal ratio; also: potency is read from the fitted curve at half-maximal effect). An outline of the steps:
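Estradiol-stimulated ER-alpha-UAS-bla HEK293 cells, 18 hr compound exposure at 37C. LiveBLAzer B/G substrate, 2 hr RT, fluorescence read.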

A short description of experiment [5]: qHTS assay to identify small molecule antagonists of the estrogen receptor alpha (ER-alpha) signaling pathway - cell viability counter screen (AID 743074; calls by dose curve;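 also: HEK293 cells carrying ER-alpha-UAS-bla reporter stimulated with 17beta-estradiol; nearly all actives have a fitted effect of over 45% in size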).
In experiment [6] the target is Estrogen receptor (Homo sapiens) (UniProt P03372). The experiment in a line: qHTS assay to identify small molecule agonists of the estrogen receptor alpha (ER-alpha) signaling pathway (AID 743075; calls by dose curve;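 also: HEK293 GripTite cells with ER-alpha and UAS-driven beta-lactamase reporter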; also: potency is read from the fitted curve at half-maximal effect).
Sequence of Estrogen receptor (Homo sapiens) (P03372 whole entry, looked up): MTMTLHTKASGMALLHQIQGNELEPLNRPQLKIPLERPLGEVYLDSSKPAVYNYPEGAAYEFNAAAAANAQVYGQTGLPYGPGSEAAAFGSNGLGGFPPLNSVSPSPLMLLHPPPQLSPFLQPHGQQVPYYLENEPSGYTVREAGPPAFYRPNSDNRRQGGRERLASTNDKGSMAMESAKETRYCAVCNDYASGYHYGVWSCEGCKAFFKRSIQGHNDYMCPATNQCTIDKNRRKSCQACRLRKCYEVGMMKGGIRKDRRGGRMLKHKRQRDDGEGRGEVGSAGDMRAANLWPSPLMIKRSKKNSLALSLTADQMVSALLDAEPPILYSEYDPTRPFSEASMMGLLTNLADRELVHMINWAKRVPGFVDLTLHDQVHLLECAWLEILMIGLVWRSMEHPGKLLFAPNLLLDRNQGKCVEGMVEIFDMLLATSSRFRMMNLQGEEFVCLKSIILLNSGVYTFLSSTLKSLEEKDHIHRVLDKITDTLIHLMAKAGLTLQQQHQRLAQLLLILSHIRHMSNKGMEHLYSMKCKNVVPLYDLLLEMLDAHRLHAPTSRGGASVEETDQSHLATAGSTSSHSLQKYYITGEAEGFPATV
Another experiment deals with Aromatase (Homo sapiens) (UniProt P11511). Put plainly: qHTS assay to identify aromatase inhibitors (AID 743083). Also: nearly all actives have a fitted effect of over 55% in size. Also: potency is read from the fitted curve at half-maximal effect.
Sequence of Aromatase (Homo sapiens) (P11511 whole entry, looked up): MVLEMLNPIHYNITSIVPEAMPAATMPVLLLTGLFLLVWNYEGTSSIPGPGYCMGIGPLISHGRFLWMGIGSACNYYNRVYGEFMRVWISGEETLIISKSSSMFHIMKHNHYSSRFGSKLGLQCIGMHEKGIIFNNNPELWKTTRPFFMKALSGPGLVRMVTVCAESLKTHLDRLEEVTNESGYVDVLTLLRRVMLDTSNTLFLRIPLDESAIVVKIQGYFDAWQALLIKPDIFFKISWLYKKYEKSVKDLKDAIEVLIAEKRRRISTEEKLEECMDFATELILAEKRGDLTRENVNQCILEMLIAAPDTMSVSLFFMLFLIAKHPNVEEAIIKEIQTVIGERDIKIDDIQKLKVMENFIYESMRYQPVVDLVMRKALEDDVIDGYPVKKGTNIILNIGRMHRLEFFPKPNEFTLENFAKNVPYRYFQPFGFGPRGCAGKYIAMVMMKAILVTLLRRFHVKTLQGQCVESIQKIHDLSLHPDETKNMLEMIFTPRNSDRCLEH
Experiment [7] can be described thus: qHTS assay to identify aromatase inhibitors - cell viability counter screen (AID 743084).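 Also: cells stimulated with testosterone during compound exposure; nearly all actives have a fitted effect of over 55% in size.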 Also: potency is read from the fitted curve at half-maximal effect.
Experiment [8] has as its target Aryl hydrocarbon receptor (Homo sapiens) (UniProt P35869). Put plainly: qHTS assay to identify small molecule that activate the aryl hydrocarbon receptor (AhR) signaling pathway (AID 743085). Also: nearly all actives have a fitted effect of over 15% in size. Also: potency is read from the fitted curve at half-maximal effect.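 As to activation: HG2L7.5c1 human HepG2 liver cells with stably integrated DRE-driven firefly reporter; series mostly up to about 70 µM.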 An outline of the steps: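 Luminescence (ONE-Glo) from a dioxin-responsive-element luciferase reporter in HG2L7.5c1 HepG2 cells after 24 hr compound exposure at 37C; viability measured by CellTiter-Fluor fluorescence beforehand.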

Experiment [9] is described as follows: qHTS assay to identify small molecule that activate the aryl hydrocarbon receptor (AhR) signaling pathway - cell viability counter screen (AID 743086). Also: nearly all actives have a fitted effect of over 45% in size. Also: potency is read from the fitted curve at half-maximal effect. Summed up: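 HepG2-AhR-luc (HG2L7.5c1) cells, 4000/well, were preincubated 5 h at 37C, exposed to compound in qHTS format for 24 hr at 37C, then given CellTiter-Fluor for 30 min; viability was read as fluorescence in the reporter wells.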

Experiment [10] addresses Peroxisome proliferator-activated receptor gamma (Homo sapiens) (UniProt P37231). The experiment in a line: qHTS assay to identify small molecule agonists of the peroxisome proliferator-activated receptor gamma (PPARg) signaling pathway (AID 743094; active = well fitted activation curve with a large enough effect in the signal ratio in the repeat runs, not every such curve was filed as active; inconclusive = weak or mixed curves, or effect the other way; inactive = no such curve, though single readings can be large or run the other way; the % refers to the signal ratio). Summed up: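 Beta-lactamase FRET fluorescence was the read-out after a 1 h room-temperature substrate step, following 17 h compound treatment at 37C of HEK293H cells expressing a UAS-driven bla reporter responsive to PPARg.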

A short description of experiment [11]: qHTS assay to identify small molecule antagonists of the peroxisome proliferator-activated receptor gamma (PPARg) signaling pathway - cell viability counter screen (AID 743194). Also: nearly all actives have a fitted effect of over 55% in size. Summed up: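 PPARg-UAS-bla HEK293H cells were plated, rested 5 h at 37 C, then treated with compounds plus rosiglitazone (50 nM final) for 17 h at 37 C; viability was then read by CellTiter-Glo luminescence after 30 min at room temperature.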

Experiment [12] is described as follows: qHTS assay for small molecule agonists of the antioxidant response element (ARE) signaling pathway - cell viability counter screen (AID 743203; calls by dose curve; also: nearly all actives have a fitted effect of over 55% in size). An outline of the steps: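 HepG2 cells carrying ARE-driven beta-lactamase; 2,000 cells/well; 5 hrs plating; compound pinned from DMSO; 16 hrs 37C/5% CO2; CellTiter-Glo added; 30 min RT; luminescence.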
Experiment [13] can be described thus: qHTS assay for small molecule activators of the heat shock response signaling pathway - cell viability counter screen (AID 743209). Also: nearly all actives have a fitted effect of over 50% in size. Also: potency is read from the fitted curve at half-maximal effect. Summed up: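 Luminescence from CellTiter-Glo, added after the beta-lactamase FRET read, gave the viability signal. Cells were HSE-bla HeLa treated with DMSO-dissolved compounds for 5 h at 37 C following overnight plating.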
A short description of experiment [14]: qHTS assay for small molecule activators of the heat shock response signaling pathway (AID 743210; active = well fitted activation curve with a large enough effect in the signal ratio in the repeat runs, with a control signal flat, not every such curve was filed as active; inconclusive = weak or mixed curves; the % refers to the signal ratio;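 also: HeLa cells with beta-lactamase reporter driven by heat shock elements; series mostly up to about 63 µM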). An outline of the steps:
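Reporter gene assay: HeLa cells stably bearing an HSE-bla construct, compound treatment 5 h at 37 C, LiveBLAzer substrate 2.5 h at RT, fluorescence intensity.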

The nature of experiment [15]: qHTS assay to identify small molecule antagonists of the estrogen receptor alpha (ER-alpha) signaling pathway using the BG1 cell line (AID 743080; calls by dose curve;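 also: BG1 cells stimulated with 17beta-estradiol alongside compound; nearly all actives have a fitted effect of over 25% in size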; also: potency is read from the fitted curve at half-maximal effect). Summed up: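 Quantitative HTS on the Tox21 10K library: BG1 cells with endogenous ER-alpha and ERE-luciferase reporter, 17beta-estradiol stimulation, 21.5 h compound exposure, luminescence endpoint with parallel fluorescence cytotoxicity counter-read.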

Experiment [16] can be described thus: qHTS assay to identify small molecule antagonists of the estrogen receptor alpha (ER-alpha) signaling pathway using the BG1 cell line - cell viability counter screen (AID 743081).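 Also: compound given together with 17beta-estradiol as the ER stimulus; nearly all actives have a fitted effect of over 45% in size.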 Also: potency is read from the fitted curve at half-maximal effect.
The nature of experiment [17]: qHTS assay for small molecule agonists of the antioxidant response element (ARE) signaling pathway (AID 743202; active = well fitted activation curve with a large enough effect in the signal ratio in the repeat runs, not every such curve was filed as active; inconclusive = weak or mixed curves, or effect the other way; inactive = no such curve, though single readings can be large or run the other way; the % refers to the signal ratio). Summed up: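 Compounds delivered in DMSO to ARE-bla HepG2 cells (2,000 cells/well, pre-incubated 5 h) and left 16 h at 37 C. LiveBLAzer B/G FRET substrate then added for 2 h at RT before fluorescence reading.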
For experiment [18], the target named is Estrogen receptor (Homo sapiens) (UniProt P03372). Put plainly: qHTS assay to identify small molecule agonists of the estrogen receptor alpha (ER-alpha) signaling pathway using the BG1 cell line (AID 743079). Also: nearly all actives have a fitted effect of over 20% in size.
Experiment [19] addresses Peroxisome proliferator-activated receptor gamma (Homo sapiens) (UniProt P37231). Put plainly: qHTS assay to identify small molecule antagonists of the peroxisome proliferator-activated receptor gamma (PPARg) signaling pathway (AID 743191; calls by dose curve; also: nearly all actives have a fitted effect of over 30% in size; also: potency is read from the fitted curve at half-maximal effect). Summed up:
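GeneBLAzer PPARg UAS-bla HEK293H cells carrying a UAS-driven beta-lactamase reporter were plated at 3000 cells/well, preincubated 5 h at 37C, then given compound for 17 h at 37C; LiveBLAzer B/G FRET substrate was read after 1 h at room temperature.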

Sequence of Aryl hydrocarbon receptor (Homo sapiens) (P35869 whole entry, looked up): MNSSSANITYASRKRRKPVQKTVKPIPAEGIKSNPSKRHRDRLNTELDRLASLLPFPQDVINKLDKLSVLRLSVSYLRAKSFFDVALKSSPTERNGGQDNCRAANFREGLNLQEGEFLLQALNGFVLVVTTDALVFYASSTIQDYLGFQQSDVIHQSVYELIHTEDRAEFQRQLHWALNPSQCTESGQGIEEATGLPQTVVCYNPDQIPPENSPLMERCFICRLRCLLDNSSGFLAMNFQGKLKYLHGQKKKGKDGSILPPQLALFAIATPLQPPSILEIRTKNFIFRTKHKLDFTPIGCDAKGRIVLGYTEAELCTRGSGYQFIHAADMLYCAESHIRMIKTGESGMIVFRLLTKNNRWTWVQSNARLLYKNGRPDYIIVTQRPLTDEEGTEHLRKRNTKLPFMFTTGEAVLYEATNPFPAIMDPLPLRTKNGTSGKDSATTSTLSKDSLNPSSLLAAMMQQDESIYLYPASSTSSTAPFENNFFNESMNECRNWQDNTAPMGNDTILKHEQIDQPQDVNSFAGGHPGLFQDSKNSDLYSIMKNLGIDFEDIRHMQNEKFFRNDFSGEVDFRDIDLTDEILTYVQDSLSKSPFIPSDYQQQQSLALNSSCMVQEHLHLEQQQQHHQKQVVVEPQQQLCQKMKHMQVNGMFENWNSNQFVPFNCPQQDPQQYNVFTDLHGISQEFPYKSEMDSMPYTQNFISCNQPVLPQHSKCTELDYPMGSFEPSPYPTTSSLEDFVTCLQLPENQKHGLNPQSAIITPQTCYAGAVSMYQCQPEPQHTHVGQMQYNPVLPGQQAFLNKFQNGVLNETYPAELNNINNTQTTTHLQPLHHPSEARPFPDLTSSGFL
Sequence of Peroxisome proliferator-activated receptor gamma (Homo sapiens) (P37231 whole entry, looked up): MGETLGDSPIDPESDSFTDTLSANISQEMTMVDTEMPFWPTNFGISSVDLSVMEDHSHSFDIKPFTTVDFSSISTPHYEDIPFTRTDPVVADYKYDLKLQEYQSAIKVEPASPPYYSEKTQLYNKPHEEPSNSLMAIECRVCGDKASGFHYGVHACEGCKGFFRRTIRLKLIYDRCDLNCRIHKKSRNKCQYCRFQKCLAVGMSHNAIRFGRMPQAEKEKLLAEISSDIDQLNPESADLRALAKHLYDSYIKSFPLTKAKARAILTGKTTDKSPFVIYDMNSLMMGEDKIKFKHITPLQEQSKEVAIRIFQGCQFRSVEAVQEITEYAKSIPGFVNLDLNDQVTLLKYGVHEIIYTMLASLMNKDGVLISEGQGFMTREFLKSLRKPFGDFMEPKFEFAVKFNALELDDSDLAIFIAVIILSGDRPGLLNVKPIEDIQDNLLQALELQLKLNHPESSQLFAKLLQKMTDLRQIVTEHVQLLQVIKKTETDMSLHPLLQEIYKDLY

For the compound `CC(C)Cn1cnc2c(N)nc3ccccc3c21`, the Potency result (in [1]; in [2]; in experiment [4]; in experiment [5]; in experiment [6]; with Aromatase (Homo sapiens)) was “inactive” each time. Moreover, the Potency entry in [7], in [9], in experiment [10], in experiment [11], in [12] and in experiment [13] was “inactive” throughout. Moreover, the Potency entry in experiment [14] was “inactive”. In addition, in [3], the outcome was inactive. Further, the Potency in [8] was 9.44 µM (active).
On to `CCCC[P+](C)(CCCC)CCCC`, for which the Potency entry in experiment [1], in experiment [2], in [4], in experiment [5], in experiment [15] and in experiment [16] was “inactive” in each case. The Potency entry (in the experiment with Aromatase (Homo sapiens); in experiment [7]; in experiment [8]; in [9]; in experiment [11]; in [17]) was “inactive” in each case. Besides, the Potency entry in [12] is “inactive”. For the same compound, in experiment [3], the call was inactive.
As for `C=C(CC)C(=O)c1ccc(OCC(=O)O)c(Cl)c1Cl`, the Potency in experiment [1] was 68.1 µM (active); in experiment [2] it was 26.6 µM (active) and 54.1 µM (active); in [6], “inactive and 68.7 µM [fluorescent] (active)”; in [9], “inactive and 68.1 µM (active)”; in [13] it was 18.8 µM (active). Moreover, the call in experiment [3] was inactive. Besides, the Potency result (in experiment [4]; in [5]; in [18]; in [16]; with Aromatase (Homo sapiens); in experiment [7]) was “inactive” throughout. Also, the Potency entry in experiment [8], in [11] and in experiment [12] was “inactive” throughout.
Regarding `CC(CCc1ccccc1)NCC(O)c1ccc(O)c(C(N)=O)c1` (stereo not given), the Potency in experiment [1] was 30.6 µM (active); in experiment [7] it was “inactive and 13.7 µM (active)”. Also, the Potency entry in experiment [2], in experiment [4], in experiment [5], in experiment [6], in experiment [18] and in experiment [15] was “inactive” each time. For the same compound, the Potency result (with Aromatase (Homo sapiens); in experiment [8]; in [9]; in experiment [10]; in [19]; in experiment [11]) was “inactive” throughout. Also, the Potency result in experiment [12] and in experiment [13] was “inactive” throughout. The call in [3] was inactive.
As to `Clc1nnc(Cl)c2ccccc12`, the Potency result in experiment [1], in [2], in [4], in experiment [5], in experiment [6] and in experiment [18] was “inactive” throughout. Besides, the Potency entry (with Aromatase (Homo sapiens); in experiment [7]; in [9]; in experiment [10]; in experiment [11]; in experiment [12]) was “inactive” throughout. Besides, in experiment [3], the result was inactive.
Take `CCn1c2ccccc2c2cc([N+](=O)[O-])ccc21`: the Potency entry in experiment [1], in experiment [2], in experiment [4], in [5], in experiment [6] and in experiment [18] was “inactive” each time. For the same compound, the Potency result (in experiment [15]; in [16]; with Aromatase (Homo sapiens); in experiment [7]; in experiment [9]; in experiment [11]) was “inactive” throughout. In addition, the Potency result in experiment [17], in [12] and in experiment [13] was “inactive” in each case. In addition, the call in experiment [3] was inactive.
For the compound `COC(=O)C1=C(C)NC(C)=C(C(=O)OCCN2CCN(C(c3ccccc3)c3ccccc3)CC2)C1c1cccc([N+](=O)[O-])c1` (stereo not given), the Potency in experiment [1] was 8.41 µM (active); in [2], 6.68 µM (active); in experiment [4] it was 8.49 µM [inconclusive] (active); in experiment [16], 3.76 µM (active); with Aromatase (Homo sapiens), 13.3 µM (active); in experiment [19] it was 9.44 µM (active). In [3], the outcome was inactive. The Potency result in experiment [5], in [6], in experiment [7], in [8], in [11] and in [13] was “inactive” each time.
For `C=C(C)c1cccc(C(=C)C)c1`, the Potency result in experiment [1], in experiment [2], in experiment [4], in [5], in [6] and in experiment [15] was “inactive” throughout. For the same compound, the Potency result (in the experiment with Aromatase (Homo sapiens); in experiment [7]; in [8]; in experiment [9]; in experiment [10]; in [19]) was “inactive” each time. Further, the Potency result in [11], in experiment [17], in experiment [13] and in experiment [14] was “inactive” throughout. In experiment [3], the result was inactive.
For the compound `Cc1c(C)c2c(c(C)c1O)CC[C@@](C)(CCC[C@H](C)CCC[C@H](C)CCCC(C)C)O2`, the Potency result in [1], in experiment [2], in experiment [4], in [5], in [6] and in experiment [18] was “inactive” throughout. The Potency result (in experiment [15]; in experiment [16]; with Aromatase (Homo sapiens); in experiment [7]; in [8]; in experiment [9]) was “inactive” throughout. Further, the Potency entry in experiment [10], in experiment [12] and in experiment [13] was “inactive” each time. The outcome in [3] was inactive.
For `CC[N+](CC)(CC)CCOc1ccc(/C=C/c2ccccc2)cc1`, the Potency result in [1], in experiment [5], in experiment [6], in experiment [16], in experiment [7] and in experiment [8] was “inactive” in each case. For the same compound, the Potency result in experiment [9], in experiment [10], in experiment [19], in experiment [11], in experiment [12] and in experiment [13] was “inactive” in each case. Also, the Potency entry in experiment [14] was “inactive”. For the same compound, the Potency in experiment [2] is 29.8 µM (active); in [4], 5.35 µM [inconclusive] (active); in [15] it was 29.8 µM (active); with Aromatase (Homo sapiens) it was 29.8 µM (active). The outcome in experiment [3] was inactive.
For the compound `O=C(O)c1cc(-c2ccc(F)cc2F)ccc1O`, the Potency entry in [1], in experiment [2], in [4], in experiment [5], in experiment [6] and in experiment [18] was “inactive” in each case. For the same compound, the Potency result (in experiment [15]; in experiment [16]; with Aromatase (Homo sapiens); in experiment [7]; in experiment [8]; in experiment [9]) was “inactive” throughout. The Potency entry in experiment [11], in [12], in experiment [13] and in experiment [14] was “inactive” throughout. In addition, the outcome in experiment [3] was inactive.
Consider `OC/C=C/CO`, for which the Potency result in [1], in [2], in experiment [4], in experiment [5], in experiment [15] and in experiment [16] was “inactive” in each case. Also, the Potency result (in the experiment with Aromatase (Homo sapiens); in [7]; in experiment [8]; in [9]; in experiment [10]; in [19]) was “inactive” throughout. The Potency result in experiment [11], in experiment [13] and in experiment [14] was “inactive” each time. Moreover, the compound was classed as inactive in experiment [3].
In the case of `CC(=O)Oc1cc2c(s1)CCN(C(C(=O)C1CC1)c1ccccc1F)C2` (stereo not given), the Potency result in [1], in [2], in experiment [4], in [6], in experiment [18] and in experiment [15] was “inactive” throughout. Moreover, the Potency entry (in experiment [16]; with Aromatase (Homo sapiens); in [7]; in experiment [8]; in [9]; in experiment [10]) was “inactive” throughout. For the same compound, the Potency result in experiment [11], in experiment [17], in [12], in [13] and in experiment [14] was “inactive” throughout. The compound was classed as inactive in experiment [3].
